From PubChem BioAssay AID651820 (National Center for Advancing Translational Sciences (NCATS), 2012)
In all, about 340,000 compounds went through this assay and about 12,000 (3.5%) were called active. Where a call stands in place of a potency, no number is given. Not shown: some 18% with an inconclusive outcome. The call rests on the fitted dose curve; in most records, active means well fitted inhibition curve with a large enough effect; inconclusive means small, poorly fitted or top-dose-only effect, or another doubt; inactive means no such curve, though single readings can be large or run the other way. Only a selection was taken, and actives are over-represented in it overall. More than one record can exist for a structure, and the calls need not agree.

Test: qHTS Assay for Inhibitors of Hepatitis C Virus (HCV)
Details: Huh7.5.1 HCVcc-Cre infection, luciferase reporter, 44 h; series mostly up to 41.8 µM
Outline: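 Infectious HCV cell culture screen: compound-treated cells (1,000/well, pre-plated 4 h) are infected with HCVcc-Cre at roughly 0.5 moi and grown 44 h. Infection is quantified by luciferase signal after 15 min substrate incubation at room temperature.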
Potency means the concentration at half of the fitted maximal effect.

SMILES | Potency | activity change, negative = inhibition
CC(=O)c1c(C)[nH]c(C(=O)COC(=O)c2cccs2)c1C | inactive | 
C#CCOCCOCCOCCNc1nc(N2CCN(C(=O)[C@H](CCC(=O)O)n3cc(CN)nn3)CC2)nc(N2CCN(C(=O)[C@H](CCC(=O)O)n3cc(CN)nn3)CC2)n1 | inactive | 
Cc1cc(NC(=O)c2cnn3cccnc23)n(-c2ccccc2)n1 | 12.6 µM (active) | 
COc1cc(CC(=O)NCc2cccs2)cc(OC)c1OC | inactive | 
Cc1noc(C)c1CSCC(=O)Nc1ccc(Br)cc1Cl | inactive | 
O=C(CSc1ccccc1)Nc1cccc(S(=O)(=O)N2CCOCC2)c1 | inactive | 
COc1ccccc1NC(=O)CSc1nnc(Cc2cccn2C)n1-c1ccc(F)cc1 | inactive | 
COC1C(CO)OC(n2cnc3c(=S)nc(N)[nH]c32)C1O (stereo not drawn) | inactive | 
Cc1cc2nc(C(F)(F)F)cc(-c3cccs3)n2n1 | inactive | 
CC[C@]12c3[nH]c4ccc(Cl)cc4c3CCN1C(=O)[C@@H](CC(=O)NCCCOC)C[C@@H]2C(=O)N1CCN(C(=O)c2ccco2)CC1 | inactive | 
C=CC[C@H](CC(=O)NCCO)C(=O)N[C@@H](COC(=O)[C@@H](CC=C)Cc1ccc(F)cc1)Cc1c[nH]c2ccccc12 | inactive | 
CCCOc1ccc(Cc2c(O)nc(SC)[nH]c2=O)cc1C | inactive | 
O=C(c1cc2nc(-c3ccccc3)cc(-c3ccccc3)n2n1)N1CCC2(CC1)OCCO2 | 10 µM (active) | 
COc1cccc(CC(=NO)c2cccc(OC)c2)c1 | inactive | 
O=C(CN1CCN(C2CCS(=O)(=O)C2)CC1)N1N=C(c2ccc(Cl)cc2)CC1c1ccco1 (stereo not drawn) | inactive | 
Cc1c[n+]([O-])ccc1[N+](=O)[O-] | inactive | 
Cc1ccccc1OCC(=O)Nc1ccc(N2CCN(C(=O)C(C)C)CC2)c(Cl)c1 | 31.6 µM (active) | 
CC(C)OC(=O)c1ccc(NCc2cc(O)ccc2O)cc1Cl | 6.31 µM (active) | 
CNC(=O)c1cc2c(ccc3ccccc32)oc1=N | inactive | 
CC1O[C@@H](OC2C(O)C(C)O[C@H](OC(=O)[C@]34CCC(C)(C)C[C@H]3C3=CCC5[C@@]6(C)CC(O)C(O[C@@H]7OC(CO)C(O)[C@@H](O)[C@@H]7O)[C@@](C)(C(=O)O)C6CC[C@@]5(C)[C@]3(CO)CC4)C2O[C@H]2OC(C)[C@@H](O[C@@H]3OCC(O[C@@H]4OC(CO)C(O)[C@H](O)C4O)[C@@H](O)[C@@H]3O)[C@H](O)C2O)C(O)C(O)C1O (stereo partly drawn) | inactive | 
O=C(CSc1nnnn1-c1ccccc1)NCc1ccco1 | inactive | 

SMILES | Potency | activity change, negative = inhibition
O=C(Nc1ccccn1)C1CCN(S(=O)(=O)c2ccccc2)CC1 | inactive | 
O=C(CCc1ccccc1Cl)Nc1ccc(S(=O)(=O)Nc2nccs2)cc1 | inactive | 
O=c1[nH]c(N2CCOCC2)nc2ccccc12 | inactive | 
CCCN(CC1CC1)C(=O)COC(=O)c1ccc(C)cc1O | inactive | 
CN(c1cccc(NC(=O)c2ccc(CN3CCc4ccccc4C3)cc2)c1)S(C)(=O)=O | 11.2 µM (active) | 
CCOc1ccccc1C(=O)NCCCn1ccnc1 | inactive | 
CCOc1ccc(S(=O)(=O)Nc2ccc(C(=O)NCCCN3CCCC3=O)cc2)cc1 | inactive | 
O=C(COC(=O)c1ccco1)Nc1ccc(Cl)cn1 | inactive | 
Cc1cccc(C)c1OCC(O)CN1CCCCC1 (stereo not drawn) | inactive | 
COc1ccc(OCC(=O)Nc2ccc(N3CCC(C)CC3)cc2)cc1 | inactive | 
CC(C)(C)OC(=O)N/N=C/c1cn(-c2ccccc2)nc1-c1cccnc1 | inactive | 
CC(C)C[C@H]1CN([C@@H](CC(C)C)CN2CCC[C@@H]2CN2C(=O)C(=O)NC[C@@H]2Cc2ccccc2)C(=O)C(=O)N1CCc1ccccc1 | inactive | 
Cc1nnc(NC(=O)Nc2ccc(Cl)c(Cl)c2)s1 | 14.1 µM (active) | 
CN(C)[C@@H]1C(=O)C(C(N)=O)=C(O)[C@@]2(O)C(=O)C3=C(O)c4c(O)ccc(Cl)c4[C@@H](O)[C@H]3C[C@@H]12 | 2.82 µM (active) | 0.778% [at 8.37 µM] (inactive)
O=S(=O)(Nc1cc(Cl)ccc1N1CCOCC1)c1ccccc1Cl | inactive | 
Cc1ccc(S(=O)(=O)N2CCN(C(=O)c3ccc(-n4cncn4)c([N+](=O)[O-])c3)CC2)cc1 | inactive | 
CC(CN1CCOCC1)OC(=O)c1ccc(Cl)cc1Cl (stereo not drawn) | inactive | 
Cc1nn(C(C)C(=O)N2CCOCC2)c(=O)c2nn(-c3ccccc3)c(C)c12 (stereo not drawn) | inactive | 
CCOC(=O)N1CCN(C(=O)c2ccc3c(c2)N(Cc2ccc(C)cc2)CCS3)CC1 | 12.6 µM (active) | 
COc1ccc(CCNC(=O)C(=O)NCC2OCCN2S(=O)(=O)c2cccs2)cc1OC (stereo not drawn) | inactive | 
COc1ccc(OCCCON2C(=O)c3ccccc3C2=O)cc1 | inactive | 
